Mtb BioA inh = inhibitors of Mycobacterium tuberculosis BioA enzyme; purified M. tuberculosis BioA enzyme, plate reader; inhibition, % at 9.99 µM; 360,000 tested, 0.096% active; in the data active = inhibition above about 40%
Y pestis TopoI = blocks Yersinia pestis topoisomerase I activity. Y. pestis Topo-I cleavage product accumulation, plate reader. 360,000 tested, 0.064% active. AID 504884. activity, % at 10 µM; in the data active = activity above about 50%, passing the limit was not always enough
Mtb UGM inh = inhibitors of M. tuberculosis UDP-galactopyranose mutase; P9WIQ1; inhibition, % at 10 µM; 320,000 tested, 0.06% active; purified UGM, fluorescence polarization probe displacement; in the data active = inhibition above about 10%, passing the limit was not always enough
Target sequence (P9WIQ1 whole entry, looked up): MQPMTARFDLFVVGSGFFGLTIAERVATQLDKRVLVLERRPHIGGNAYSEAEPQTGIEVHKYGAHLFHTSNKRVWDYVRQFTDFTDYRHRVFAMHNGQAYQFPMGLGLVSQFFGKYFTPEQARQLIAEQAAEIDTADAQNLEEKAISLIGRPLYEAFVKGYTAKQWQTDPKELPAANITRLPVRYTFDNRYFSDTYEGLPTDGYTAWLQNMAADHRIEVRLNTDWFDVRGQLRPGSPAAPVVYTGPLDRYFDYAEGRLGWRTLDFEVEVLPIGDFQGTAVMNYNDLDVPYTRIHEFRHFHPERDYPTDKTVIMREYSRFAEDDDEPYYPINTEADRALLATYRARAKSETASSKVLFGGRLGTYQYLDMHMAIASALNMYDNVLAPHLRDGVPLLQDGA
RecA splice inh = Mtb RecA intein splicing inhibition; 290,000 tested, 0.75% active; AID 2221; P9WHJ3; cell-free RecA intein splicing, fluorescence; inhibition, % (concentration not given with the values); in the data active = inhibition above about 30%;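 note: 0% = vehicle wells and 100% = reference inhibitor control wells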
FadD28 binding = M. tuberculosis FadD28 bisubstrate binding inhibition; FadD28 bisubstrate probe binding, fluorescence polarization; inhibition, % at 12.5 µM; AID 588549; 360,000 tested, 0.22% active; in the data active = inhibition above about 8.5%, passing the limit was not always enough
Rv3671c protease = Rv3671c (M. tuberculosis) protease inhibition; inhibition, % at 5.96 µM; 320,000 tested, 0.048% active; P9WHR9; in the data active = inhibition above about 38%;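 note: extracellular domain of Rv3671c used as enzyme; 0% = enzyme with DMSO and 100% = no enzyme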
GFP chromophore = counter-screen GFP chromophore formation inhibition. EC50, µM. shares compounds with RecA splice inh. 2,100 tested, 83% active. AID 434968. cell-free GFP chromophore formation, fluorescence; call rule not given here
Starred values were filed as active, the others as inactive; / = no result shown. Hits are enriched below; roughly 0.82% of the tested compounds scored in any of these assays.

SMILES	Mtb BioA inh	Y pestis TopoI	Mtb UGM inh	RecA splice inh	FadD28 binding	Rv3671c protease	GFP chromophore
CCOC(=O)C1CCN(Cc2cccc(Oc3ccccc3)c2)CC1	-1	66*	0	-1	-5	3	/
Oc1cccc(C=Nc2cccc3ccccc23)c1O	-2	-5	4	31*	-1	-38	15*
O=C(N/N=C/c1coc2ccc(Cl)cc2c1=O)c1ccc(O)cc1	0	1	3	38*	-6	/	32*
O=c1cc(C23CC4CC(CC(C4)C2)C3)[nH][nH]1	-1	-1	-2	91*	-4	-1	10*
O=C(CN1C(=O)S/C(=C\C=C\c2ccccc2)C1=O)Nc1cccc(O)c1	-1	1	-3	5	-1	-98	/
C[C@H]1CN([C@@H](C)CO)C(=O)c2cc(N(C)C)ccc2O[C@@H]1CN(C)S(=O)(=O)c1cccs1	0	/	/	/	/	/	/
COc1ccccc1S(=O)(=O)N[C@H]1CC[C@@H](CCNC(=O)C2CCCCC2)O[C@H]1CO	2	/	/	/	/	/	/
O=C(CCl)N(c1ccccc1)c1ccccc1	/	2	/	80*	-1	/	22*
C/C(=N\Nc1ccc(Cl)c(C(=O)O)c1)c1ccc2c(c1)OCO2	0	0	-2	-4	-3	7	/
O=C(N/N=C/c1ccc(OC(=O)c2ccco2)cc1)c1ccc[n+]([O-])c1	3	-9	-1	32*	-2	9	>38
O=C(NCc1ccc2c(c1)OCO2)c1nc(S(=O)(=O)Cc2ccccc2F)ncc1Cl	-10	33	-3	37*	-4	3	8.9*
COc1cccc(CNC(=O)C[C@H]2CC[C@H](NC(=O)C3CCOCC3)[C@H](CO)O2)c1	-2	/	/	/	/	/	/
CCc1cc2c3c(c1)C1(C(=O)N3C(C)(C)C=C2C)C(C#N)=C(N)Oc2[nH]c(=O)[nH]c(=O)c21 (centres undefined)	2	5	-1	78*	-2	-11	19*
CC(C)=C1C2CCC1C(C(=O)Nc1sc(C)c(-c3ccc(C(C)C)cc3)c1C(N)=O)C2C(=O)O (centres undefined)	-1	3	2	12	-2	-1	/
O=C(NC1CCCCC1)C(c1cccnc1)N(C(=O)CCl)c1cccc(Cl)c1 (centres undefined)	2	-7	2	79*	-4	0	5.9*
CC(C)NC(=O)N(C)C[C@@H]1Oc2cc(C#CC(C)(C)O)ccc2S(=O)(=O)N([C@H](C)CO)C[C@H]1C	-3	/	/	/	/	/	/
O=C(O)/C=C/C(=O)Nc1ccc(Oc2ccc(NC(=O)/C=C/C(=O)O)cc2)cc1	/	/	/	8	/	5	/
O=[N+]([O-])c1cccc(-c2csc(Nc3ccccc3)n2)c1	2	-5	0	14	-1	-2	/
Cn1nc(-c2ccccn2)nc2c(=O)n(C)c(=O)nc1-2	-3	-10	-1	95*	1	-194	0.41*
O=C1/C(=C/c2cccs2)SC(=S)N1NS(=O)(=O)c1ccccc1	1	3	1	15	-2	2	/
C[C@@H]1CN([C@H](C)CO)C(=O)c2cc(NC(=O)Nc3cccc4ccccc34)ccc2O[C@H]1CN(C)S(=O)(=O)c1ccccc1	0	/	/	/	/	/	/
O=C(Cc1ccccc1)c1c[nH]c(C(=O)C(Cl)(Cl)Cl)c1	-1	0	-1	69*	-4	-5	37*
C[C@H]1CN([C@@H](C)CO)C(=O)c2cccc(NS(=O)(=O)c3ccc(Cl)cc3)c2O[C@H]1CN(C)Cc1ccncc1	-1	/	/	/	/	/	/
COC(=O)c1ccccc1NC(=O)C(C)n1nc(C)c2c(C)n(-c3ccccc3)nc2c1=O (centres undefined)	6	29	0	97*	-2	-6	>38
C[C@@H]1CN([C@@H](C)CO)C(=O)CCCn2cc(nn2)CO[C@@H]1CN(C)Cc1cccc(C(=O)O)c1	-3	/	/	/	/	/	/
SMILES	Mtb BioA inh	Y pestis TopoI	Mtb UGM inh	RecA splice inh	FadD28 binding	Rv3671c protease	GFP chromophore
C[C@@H]1CN([C@@H](C)CO)C(=O)c2cccc(NC(=O)C3CCCCC3)c2O[C@H]1CN(C)S(C)(=O)=O	-2	/	/	/	/	/	/
CCOC(=O)c1c(NC(=O)c2ccco2)n(C2CCCCC2)c2nc3ccccc3nc12	/	4	1	55*	1	-32	21*
Cc1ccc(S(=O)(=O)NN=Cc2c(O)ccc3ccccc23)cc1	3	7	/	/	0	/	/
Cc1ccc(C(=O)C2C(c3ccc(-c4ccccc4[N+](=O)[O-])o3)NC(=O)NC2(O)C(F)(F)F)cc1 (centres undefined)	2	13	-1	83*	-7	-11	22*
COC(=O)c1sc(N)c(C(=O)OC)c1Cn1ncc(Cl)c(Cl)c1=O	/	-1	-3	31*	-2	1	1.6*
COc1cc(/C=C2/SC(=Nc3ccc(O)cc3)NC2=O)cc(OC)c1O	/	6	-1	-1	-2	2	/
Cc1nnc(N/N=C\c2ccc(-c3ccccc3[N+](=O)[O-])o2)n1N	/	-4	-2	50*	0	-68	39*
Cc1ccc(S(=O)(=O)N(C)C[C@@H]2Oc3c(NC(=O)C4CCCCC4)cccc3C(=O)N([C@H](C)CO)C[C@@H]2C)cc1	-4	/	/	/	/	/	/
COc1cc(C(=O)N/N=C/c2coc3ccc(Cl)cc3c2=O)ccc1O	-1	-9	-6	23	-5	-9	/
O=C(CCCN1C(=O)/C(=C\c2ccccc2)SC1=S)Nc1ccc(O)cc1C(=O)O	5	8	4	41*	2	-7	/
CCOC(=O)c1c(NC(=O)/C=C/C(=O)O)sc(C)c1-c1ccc(F)cc1	/	20	0	60*	-2	-16	34*
O=Cc1ccc(Sc2nnc(-c3ccccc3)o2)c([N+](=O)[O-])c1	8	7	0	55*	-4	4	26*
CC1=NNC(=O)/C1=C\c1cn(-c2ccccc2)nc1-c1ccc(F)cc1	-2	9	/	66*	0	/	2.5*
Cc1ccccc1N1C(=O)C(Cl)=C(N2CCCCCC2)C1=O	-2	3	-3	8	-1	-11	/
O=c1[nH]c(Nc2ccccc2Cl)cc2ccccc12	-2	-12	1	86*	1	-75	16*
N#C/C(=C\c1ccc(O)c([N+](=O)[O-])c1)c1nc2ccccc2s1	5	-18	/	51*	1	/	23*
O=[N+]([O-])c1ccc(Sc2ccccn2)nc1	-1	2	0	0	0	2	/
CCOC(=O)c1cc(-c2ccccc2)sc1NC(=O)c1ccc(OC)cc1	/	/	0	-1	/	-1	/
C[C@@H]1CN([C@H](C)CO)S(=O)(=O)c2ccc(C#Cc3ccncc3)cc2O[C@H]1CN(C)C(=O)C1CC1	1	/	/	/	/	/	/
C[C@H](CO)N1C[C@H](C)[C@@H](CN(C)C(=O)Nc2ccc3c(c2)OCO3)Oc2c(NS(=O)(=O)c3ccc(Cl)cc3)cccc2C1=O	-1	/	/	/	/	/	/

Source: PubChem
